In PubChem BioAssay AID1347385 (Zoeller Lab, School of Medicine, Boston University, 2020) one finds outcome data, which are given here for 71 compounds.

About 85 (0.4%) of roughly 20,000 compounds were called active. This is one part of a sample in which actives are shown more often than they occur.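 How the source made its calls: active means cell survival signal 2 SD away from solvent-only control wells, confirmed on one or two retests; inactive means the rest.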

A short description of this assay: phospholipid synthesis inhibitors, CHO cells, primary screen, ZR-82 cells, Enamine library, screen 3 (AID 1347385).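 Further: 3 h compound exposure then viability read about one day after UV.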 To be noted: ZR-82 CHO cells, pyrene fatty acid UV survival, CellTiter Blue, peroxisome-deficient CHO-K1 mutant line, plus DGAT-1, DGAT-2 and ACAT inhibitors; at 10 µM unless noted.
Consider `COc1cc(S(=O)(=O)n2c([N+](=O)[O-])cnc2C)ccc1Br`, for which the result was inactive.

On to `O=C(COc1ncnc2sc3c(c12)CCC3)c1ccc(Cl)s1`, for which the result was inactive.

Take `CC1CCC2(CC1)NC(=O)N(CC1CC1(Cl)Cl)C2=O` (stereo unspecified): the result was inactive.

As for `Cc1ccc(-c2csc3nc(CSc4nnnn4C)[nH]c(=O)c23)s1`, the result was inactive.

In the case of `Fc1ccc(-c2nnc(-c3nnc(-c4ccc(F)cc4)c(-c4ccccc4)n3)nc2-c2ccccc2)cc1`, the result was inactive.

In the case of `O=S(=O)(c1ccc(Cl)c(N=C2SCCN2C2CCCCC2)c1)N1CCOCC1`, the outcome was inactive.

As to `O=C1OC(c2ccccc2)=N/C1=C\c1ccc(C(F)(F)F)cc1`, the outcome was inactive.

Regarding `O=[N+]([O-])c1cc(CN2CCOCC2)c2c(c1)OCOC2`, the outcome was inactive.

In the case of `C=CCN1C(=O)/C(=C/c2c(NC3CC(C)(C)NC(C)(C)C3)nc3ccc(C)cn3c2=O)SC1=S`, the result was inactive.

In the case of `NC(=O)NCCCC(=O)O`, the outcome was inactive.

`O=C(COC(=O)CCNC(=O)NC12CC3CC(CC(C3)C1)C2)NCC(F)(F)F`: the result was inactive.

With `O=C(Nc1ccccc1)NC(NC(=S)Nc1ccc(I)cc1)C(Cl)(Cl)Cl` (stereo unspecified), the outcome was inactive.

On to `C(=N\n1c(-c2ccco2)csc1=NC1CCCCC1)/c1ccccn1`, for which the outcome is “inactive [setting not given]”.

As to `C=CCNS(=O)(=O)c1ccc2c(c1)OCCO2`, the outcome was inactive.

Consider `C=CCOc1c(Cl)cc(S(=O)(=O)c2cc(Cl)c(O)c(Cl)c2)cc1Cl`, for which the result was inactive.

Consider `c1ccc2c(c1)OCCOCCOCCOc1ccccc1OCCOCCO2`, for which the result was inactive.

As for `Nc1c(Cl)cc(NC(=S)Nc2ccc(SC(F)F)cc2)cc1Cl`, the outcome was inactive.

In the case of `FC(F)Oc1ccc(Cl)c(C2Nc3ccccc3-c3nc4ccccc4n32)c1` (stereo unspecified), the outcome was inactive.

For `Clc1ccc2nc(CSc3ccc4ccccc4c3)cn2c1`, the outcome was inactive.

`Nc1c(C(=O)CSc2cc(F)ccc2F)c(=O)[nH]c(=O)n1C1CC1`: the outcome was inactive.

With `O=[N+]([O-])c1ccc(-c2c[n+](=O)c3c(n2[O-])CCCCC3)cc1`, the outcome was inactive.

In the case of `O=[N+]([O-])c1ccc(-n2nnc3ccccc32)c(Cl)c1`, the result was inactive.

With `CCOC(=O)c1c(-c2ccc(C)o2)csc1N=Cc1c(O)[nH]c(=S)[nH]c1=O`, the result was inactive.

For the compound `O=[N+]([O-])c1ccc(NN=C2C3CC4CC(C3)CC2C4)c(S(=O)(=O)Nc2ccc(Cl)cc2)c1`, the result was inactive.

As for `NC(CSC12CC3CC(CC(C3)C1)C2)C(=O)O` (stereo unspecified), the result was inactive.

In the case of `COCCn1c(C)cc(C(=O)COC(=O)Cn2c(C)csc2=O)c1C`, the result was inactive.

Turning to `Cn1c(C(F)(F)F)nn(CN2CCN(c3cccc(C(F)(F)F)c3)CC2)c1=S`, the outcome was inactive.

Consider `CCCCn1c(N)c(N(CC)C(=O)/C=C/c2ccco2)c(=O)[nH]c1=O`, for which the result was inactive.

On to `O=c1c2c3c(sc2[nH]c(=S)n1C1CCCC1)CCC3`, for which the outcome was inactive.

With `COC(=O)c1cc(C(O)(C(F)(F)F)C(F)(F)F)c(N=CN(C)C)s1`, the outcome was inactive.

For the compound `O=C1CSC2=NCN(c3ccccc3)CN12`, the result was inactive.

On to `O=C(OCc1cc([N+](=O)[O-])cc2c1OCOC2)C1CCC1`, for which the outcome was inactive.

On to `Nc1ccc([N+](=O)[O-])c(OC(F)F)c1`, for which the result was inactive.

Turning to `Brc1ccccc1C1N=C(c2ccccc2)NO1` (stereo unspecified), the outcome was inactive.

With `CC1=C(C(C)C)Nc2nnnn2C1c1ccc(Br)cc1` (stereo unspecified), the result was inactive.

On to `C(=N\Nc1nncc2ccccc12)/c1ccc(N2CCOCC2)s1`, for which the outcome is “inactive [setting not given]”.

As for `O=S1(=O)CCC(NC2CCCCC2)C1` (stereo unspecified), the result was inactive.

For `O=C(CN1C(=O)NC2(CCCC2)C1=O)NC1CCSc2ccc(F)cc21` (stereo unspecified), the result was inactive.

In the case of `O=C1CCC(C(=O)OCC(=O)c2ccc(Br)s2)=NN1`, the outcome was inactive.

In the case of `FC(F)(F)C(=NC1(C(Cl)(Cl)Cl)Oc2ccccc2O1)Nc1ccccn1`, the result was inactive.

As to `O=C(Nn1c(-c2cccs2)nc2sc3c(c2c1=O)CCCC3)c1cccs1`, the result was inactive.

With `O=C(COC(=O)Cn1cc(C(F)(F)F)ccc1=O)NC(=O)NC1CCCC1`, the outcome was inactive.

On to `COc1ccc(-c2noc(CSc3ncccn3)n2)cc1OC`, for which the outcome was inactive.

On to `S=C(NCC1CCCO1)NNc1ncnc2sc3c(c12)CCCC3` (stereo unspecified), for which the outcome was inactive.

As to `O=c1cc(COc2cc(Cl)c(Cl)cc2Cl)nc2ccc(Br)cn12`, the outcome was inactive.

As for `Cc1cc(C)nc(SCc2cn3c(C)cc(C)nc3n2)n1`, the result was inactive.

Turning to `Cc1cc(C(=O)Cn2cnc3c2c(=O)n(C)c(=O)n3C)c(C)n1CCC1=CCCCC1`, the outcome was inactive.

In the case of `C=CCn1c(SCc2c(C)noc2C)nc2sc3c(c2c1=O)CCC(C)C3` (stereo unspecified), the outcome was inactive.

Regarding `CC1CNC(=O)NC1=O` (stereo unspecified), the outcome was inactive.

Regarding `CC(C)CC(NC(=O)NC1CCCCC1)C(=O)O` (stereo unspecified), the result was inactive.

Turning to `Cc1sc2ncnc(SCC(=O)c3c(N)n(CC(C)C)c(=O)n(C)c3=O)c2c1C`, the outcome was inactive.

Take `COc1ccc(C2=NN3C(C2)c2ccccc2OC32CCCC2)c(OC)c1` (stereo unspecified): the result was inactive.

With `Cc1noc(C)c1S(=O)(=O)Nc1ccc(NS(=O)(=O)c2ccc3c(c2)OCCCO3)cc1`, the outcome was inactive.

Regarding `O=C(C1CCCCC1)N1N=C2/C(=C/c3ccco3)CCCC2C1c1ccco1` (stereo unspecified), the outcome was inactive.

`CCOC(=O)c1c(N)sc2c1CCCS2`: the result was inactive.

For the compound `CC(C)CN(C1CCS(=O)(=O)C1)S(=O)(=O)c1ccc(Cl)cc1` (stereo unspecified), the outcome was inactive.

For the compound `Cc1ccc(C)c(C2C3=C(CC(C)(C)CC3=O)Nc3nc(-c4cccnc4)nn32)c1` (stereo unspecified), the outcome was inactive.

As to `CC1CCN(C2=NS(=O)(=O)c3ccccc32)CC1`, the result was inactive.

Turning to `COc1ccc(C2=CC(c3ccc(OC)cc3)n3nnnc3N2)cc1` (stereo unspecified), the result was inactive.

Turning to `Cc1nc2sc3c(c2c2nnnn12)CCCC3`, the result was inactive.

On to `CCOC(=O)/C=C1\SCC(=O)N1CCSc1nnc(C)s1`, for which the outcome was inactive.

In the case of `CCSc1nnc(SCC(=O)c2c(N)n(CC(C)C)c(=O)n(C)c2=O)s1`, the result was inactive.

For `CC(C)(C)c1cnnn1-c1ccc([N+](=O)[O-])cc1`, the outcome was inactive.

`CCOC(=O)Cc1n[nH]c(=S)n1C1CCCC1`: the result was inactive.

Consider `O=[N+]([O-])c1cc(S(=O)(=O)Nc2ccc(Cl)c(S(=O)(=O)N3CCOCC3)c2)ccc1Cl`, for which the outcome was inactive.

In the case of `CC(=O)c1c(C)[nH]c(C(=O)OCC(=O)c2cc(C)n(CC3CCCO3)c2C)c1C` (stereo unspecified), the outcome was inactive.

`CCOc1cc(C)c(S(=O)(=O)N2CCCC2)cc1C(C)C`: the outcome was inactive.

As for `O=S1(=O)CCC(N(Cc2ccco2)S(=O)(=O)c2ccc(S(=O)(=O)N3CCCC3)cc2)C1` (stereo unspecified), the outcome was inactive.

As to `COC(=O)c1noc(C(=O)OC)c1O`, the outcome was inactive.

For the compound `COc1ccc(OCCN2CCN(C(=N)N)CC2)cc1`, the outcome was inactive.

On to `CCOC(=O)c1c(C)[nH]c(C(=O)Cn2ncc(Cl)c(Cl)c2=O)c1C`, for which the result was inactive.
